PubChem BioAssay (EPA / NIEHS)
“And” between values parts separate entries of the source, which are not always exact repeats. Identical values can stand only once. Inconclusive results are not listed. The source made the active and inactive calls. Rule for the calls: active = hit-call score of the fitted dose curve at least 0.9, where 1 is the maximum; inconclusive = response in the unintended direction; inactive = score below 0.9.

Key:
[1] = ACEA_AR_agonist_AUC_viability: ACEA Biosciences xCELLigence Real-Time Cell Analysis on Androgen Receptor Agonism for Viability (AID 2283775);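 for AC50: viability read 80 hours after compound addition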
Summary of the method: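 22Rv1 cells; impedance growth kinetics; 8-pt 1:4 dilutions from 100 uM top final, ≤0.5% DMSO; n = 2; 80 h read; AUC viability, loss-of-signal vs DMSO.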

[2] = ACEA_AR_antagonist_AUC_viability: ACEA Biosciences xCELLigence Real-Time Cell Analysis on Androgen Receptor Antagonism for Viability (AID 2283776);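 note: area under impedance growth curve at 80 h after dosing as viability; hits lower the growth signal relative to DMSO meaning cytotoxicity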
Summary of the method: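 22Rv1 human prostate cancer cells were seeded on electrode plates, monitored overnight, then exposed to eight 1:4 dilutions from 100 uM final. Impedance-based growth kinetics at 80 h gave an AUC viability endpoint normalized to DMSO.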

[3] = ACEA_ER_AUC_viability: ACEA Biosciences xCELLigence Real-Time Cell Analysis on Estrogen Receptor Agonism for Viability (AID 2283782);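 note: hit means loss of impedance signal meaning reduced cell growth or viability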
Summary of the method: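 Viability endpoint: reduced impedance area under the curve relative to DMSO, recorded by real-time electrode sensing over ~80 h of continuous exposure. Duplicate plates of T47D in hormone-depleted medium; eight concentrations, 1:4 dilutions, 100 uM maximum.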

Structure (SMILES): CCCCCCCCCOS(=O)(=O)O
- outcome [1]: inactive
- outcome [2]: inactive

Structure (SMILES): CN(C)C(=O)Nc1ccccc1
- outcome [1]: inactive
- outcome [2]: inactive

Structure (SMILES): CCOCC(C)O (configuration not stated)
- outcome [1]: inactive
- outcome [2]: inactive

Structure (SMILES): COc1ccc(OC)cc1
- outcome [1]: inactive

Structure (SMILES): CC1=CCC(=C(C)C)CC1
- outcome [1]: inactive

Structure (SMILES): CC(=O)Oc1c(C)c(C)c2c(c1C)CC[C@@](C)(CCC[C@H](C)CCC[C@H](C)CCCC(C)C)O2
- outcome [1]: inactive

Structure (SMILES): CC(=O)OC(C)(C)C1CC=C(C)CC1 (configuration not stated)
- outcome [1]: inactive
- outcome [2]: inactive
- AC50 [3]: 79 µM (active)

Structure (SMILES): CCCCC(CC)COCCO (configuration not stated)
- outcome [1]: inactive
- outcome [2]: inactive
- outcome [3]: inactive

Structure (SMILES): C1=COCCC1
- outcome [1]: inactive
- outcome [2]: inactive
- outcome [3]: inactive

Structure (SMILES): OCC=Cc1ccccc1
- outcome [1]: inactive
- outcome [2]: inactive

Structure (SMILES): COC(=O)C(C)Oc1ccc(Oc2ncc(C(F)(F)F)cc2Cl)cc1 (configuration not stated)
- outcome [1]: inactive
- outcome [2]: inactive
- outcome [3]: inactive

Structure (SMILES): CCCCCC1CCC(=O)O1 (configuration not stated)
- outcome [1]: inactive
- outcome [2]: inactive
- outcome [3]: inactive

Structure (SMILES): CCc1cccc(O)c1
- outcome [1]: inactive
- outcome [2]: inactive
- outcome [3]: inactive

Structure (SMILES): O=C(OCc1ccccc1)c1ccccc1O
- outcome [1]: inactive
- outcome [2]: inactive
- AC50 [3]: 94.3 µM (active)

Structure (SMILES): NC(N)=S
- outcome [1]: inactive
- outcome [2]: inactive

Structure (SMILES): C=C(C)C(N)=O
- outcome [1]: inactive
- outcome [2]: inactive

Structure (SMILES): CCCC[N+](C)(CCCC)CCCC
- outcome [1]: inactive
- outcome [3]: inactive

Structure (SMILES): O=C(c1ccc(OCCN2CCCCC2)cc1)c1c(-c2ccc(O)cc2)sc2cc(O)ccc12
- AC50 [1]: 50 µM (active)
- AC50 [2]: 21.7 µM (active)
- AC50 [3]: 11.1 µM (active) and 17.8 µM (active) and 18 µM (active)

Structure (SMILES): CCCCCCCCCCO[C@@H]1O[C@H](CO)[C@@H](O)[C@H](O)[C@H]1O
- outcome [1]: inactive
- outcome [2]: inactive
- AC50 [3]: 80.3 µM (active)

Structure (SMILES): c1ccc(OCCOc2ccccc2)cc1
- outcome [1]: inactive
- outcome [2]: inactive
- outcome [3]: inactive

Structure (SMILES): CCCCN(CCCC)CCCCCCN(CCCC)CCCC
- outcome [1]: inactive
- outcome [3]: inactive

Structure (SMILES): CC(O)CN (configuration not stated)
- outcome [1]: inactive
- outcome [2]: inactive
- outcome [3]: inactive

Structure (SMILES): C=CCCCCCCCCC(=O)OCC
- outcome [1]: inactive
- outcome [2]: inactive
- outcome [3]: inactive

Structure (SMILES): c1ccc2scnc2c1
- outcome [1]: inactive
- outcome [3]: inactive
